High-throughput results: PubChem, National Center for Advancing Translational Sciences (NCATS)
PI5P4Ka inh: PI5P4K alpha (human) kinase inhibition; P48426; PI5P4Kalpha enzyme, ADP-Glo luminescence, 60 min; active compounds read low; max response, %; hit rate 1.2% among 330,000; active = max response of -50% or lower; inconclusive = between -30% and -50%; inactive = -30% or higher; also: value at the top dose of about 77 µM; % is scaled to controls: 0 for no effect and ±100 for the full control effect
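Controls without substrate or without enzyme flank wells where PI5P4Kalpha converts substrate using 5 microM ATP (final). Incubation lasts 60 minutes at room temperature; ADP formed is read by ADP-Glo luminescence.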
BAZ2B inh: inhibitors of human BAZ2B bromodomain; Q9UIF8; AID 504333; Potency, µM (series often up to 114 µM), inactives show at the highest dose activity change, negative = inhibition, hits mostly inhibitors; hit rate 4.4% among 360,000; AlphaScreen BAZ2B-H3K14Ac peptide displacement; also: potency is read from the fitted curve at half-maximal effect; % is scaled to controls: 0 for no effect and ±100 for the full control effect; nearly all actives have a fitted effect of over 60% in size
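Inhibition is scored as reduced AlphaScreen emission. The BAZ2B/b-H3(5-23)K14Ac complex (50 nM each) in PBS pH 7.4, 0.01% Tween-20 meets compound (up to 110 uM) for 30 min at RT before bead addition.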
PLK1 PBD block: blocks phosphopeptide binding to human PLK1 polo-box domain | hit rate 2.8% among 360,000 | Potency, µM, inactives show max response, negative = inhibition, usual class: inhibitors | Plk1 PBD binding of FITC phosphopeptide, fluorescence polarization | P53350 | AID 720504; also: potency is read from the fitted curve at half-maximal effect; series mostly up to about 57 µM; % is scaled to controls: 0 for no effect and ±100 for the full control effect; nearly all actives have a fitted effect of over 65% in size
JMJD2A Tudor inh: JMJD2A Tudor domain (human) inhibition. Potency, µM (top dose mostly 114 µM), for the others: top-dose activity change, negative = inhibition, most hits filed as inhibitors. AlphaScreen JMJD2A-Tudor / H3K4me3 peptide binding. hit rate 4.4% among 390,000. O75164; also: potency is read from the fitted curve at half-maximal effect; % is scaled to controls: 0 for no effect and ±100 for the full control effect; nearly all actives have a fitted effect of over 50% in size
HP1b binding inh: inhibitors of HP1-beta chromodomain binding to methylated histone tails. P83916. hit rate 0.56% among 390,000. AlphaScreen HP1-beta / biotin-H3K9me3 peptide binding. Potency, µM (highest dose often 114 µM), for inactives: at the top dose activity change, negative = inhibition, usual class: inhibitors; also: potency is read from the fitted curve at half-maximal effect; nearly all actives have a fitted effect of over 70% in size
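Compound inhibition of the preformed complex between 50 nM HP1-beta and 50 nM biotinylated H3K9me3 peptide was read by AlphaScreen. Buffer was PBS pH 7.4 with 0.01% Tween-20. Incubations ran 30 min at room temperature, with 10 ug/mL donor/acceptor beads.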
G9a inh: G9a (human) methyltransferase inhibition. hit rate 8.8% among 350,000. G9a H3K9 monomethylation, AlphaScreen, 2 h. AID 504332. Potency, µM (doses to about 102 µM), for the others: top-dose activity, negative = inhibition, most hits filed as inhibitors. Q96KQ7; also: potency is read from the fitted curve at half-maximal effect; % is scaled to controls: 0 for no effect and ±100 for the full control effect; nearly all actives have a fitted effect of over 75% in size
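Signal arises when biotinylated H3K9 peptide, once monomethylated, bridges streptavidin donor and antibody-captured acceptor beads. Enzyme at 20 nM was preincubated 15 min with test compounds; peptide 500 nM and SAM 20 uM then reacted for 2 h.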
* hit, by the source's call; [ ] = remark or other dose. This is a sample that favours compounds with a hit; in the whole collection about 12% have one here. Unless noted, calls follow the shape of the dose curve; as a rule, active = well fitted curve in the direction sought with a large enough effect; inconclusive = small, poorly fitted or top-dose-only effect, or another doubt; inactive = no such curve, though single readings can be large; an effect the other way counts as inactive or inconclusive.

What do the screens show for `Cc1ccc(CCNC(=O)c2ccc(CSc3nc4ccncc4n3Cc3ccc(F)cc3)cc2)cc1`?
BAZ2B inh: 20%; JMJD2A Tudor inh: -16%; HP1b binding inh: 69%; G9a inh: 12%[59 µM]

How did CCCCNC(=O)CS(=O)Cc1nc(-c2cccs2)oc1C (stereo not drawn) do in these assays?
PI5P4Ka inh: -14; BAZ2B inh: -2%; PLK1 PBD block: inconclusive; JMJD2A Tudor inh: -9%; HP1b binding inh: 35%; G9a inh: 50µM*

What do the screens show for `COC(=O)CN1C(=O)S/C(=C/c2ccc(N3CCCCC3)o2)C1=O`?
BAZ2B inh: 45µM*; PLK1 PBD block: 86%; JMJD2A Tudor inh: 35µM*; HP1b binding inh: inconclusive; G9a inh: 27%[0.501 µM]

How did COc1ccc(/C(C)=N/NC(=S)NCCc2ccccc2)cc1 do in these assays?
PI5P4Ka inh: 11; BAZ2B inh: 25µM*; PLK1 PBD block: -12%; JMJD2A Tudor inh: inconclusive; HP1b binding inh: -13%; G9a inh: -40%

What do the screens show for `Cc1ccc2nc(C)/c(=N\O)c(C)nc2c1`?
BAZ2B inh: -7%; PLK1 PBD block: -3%; JMJD2A Tudor inh: -9%; HP1b binding inh: 5%; G9a inh: 14%[0.501 µM]

How did O=C(c1cc(-c2ccco2)on1)N1CCc2ccccc2C1 do in these assays?
BAZ2B inh: 25µM*; PLK1 PBD block: inconclusive; JMJD2A Tudor inh: 50µM*; HP1b binding inh: -16%; G9a inh: 11µM*

What do the screens show for `O=c1[nH]c2ccc(NC(=S)Nc3ccc(Cl)cc3)cc2[nH]1`?
PI5P4Ka inh: 1; BAZ2B inh: 8%; PLK1 PBD block: -29%; JMJD2A Tudor inh: -17%; HP1b binding inh: -10%; G9a inh: -2%[59 µM]

Results for CC(=O)Nc1cccc(-c2csc(C(C)(O)c3cccc(F)c3)n2)c1 (stereo not drawn) ?
PI5P4Ka inh: -4; PLK1 PBD block: -8%

How did CN1CCN(CC(=O)N/N=C\c2c[nH]c3ccccc23)CC1 do in these assays?
BAZ2B inh: -34%; G9a inh: 16µM*

How did CC(C)C1=Nc2cccc3cccc(c23)N1 do in these assays?
PI5P4Ka inh: -18; BAZ2B inh: inconclusive; PLK1 PBD block: 9.5µM*; JMJD2A Tudor inh: -16%[57.1 µM]; HP1b binding inh: -7%; G9a inh: 28µM*

What do the screens show for `Cc1ccccc1OCCC(=O)Nc1ccc(N2CCOCC2)cc1N1CCOCC1`?
PI5P4Ka inh: 10; BAZ2B inh: 0%; PLK1 PBD block: -3%; JMJD2A Tudor inh: -23%; HP1b binding inh: 3%; G9a inh: 45µM*

Results for CCC1C/C(=C\c2cc(OC)c(OC)cc2OC)C(=O)/C(=C/c2cc(OC)c(OC)cc2OC)C1 (stereo not drawn) ?
PI5P4Ka inh: 12; BAZ2B inh: 10µM*; PLK1 PBD block: 23%; JMJD2A Tudor inh: 18µM*; HP1b binding inh: inconclusive; G9a inh: 25µM*

Results for CCc1ccccc1NC(=O)Cn1nc(-c2cc(C)ccc2C)c2c(c1=O)CCCC2 ?
BAZ2B inh: -6%; JMJD2A Tudor inh: -13%; HP1b binding inh: 18%; G9a inh: -5%[59 µM]

What do the screens show for `O=[N+]([O-])c1ccc(N2CCCCC2)s1`?
PI5P4Ka inh: -12; BAZ2B inh: -31%; PLK1 PBD block: inconclusive; JMJD2A Tudor inh: -25%; HP1b binding inh: inconclusive; G9a inh: 22µM*

How did O=C(Nc1cccc(S(=O)(=O)NC2=NCCC2)c1)c1cc(Cl)ccc1[N+](=O)[O-] do in these assays?
PI5P4Ka inh: 3; BAZ2B inh: -31%; PLK1 PBD block: -8%; JMJD2A Tudor inh: -12%; HP1b binding inh: 16%; G9a inh: 50µM*

How did Clc1cc(Cl)cc(C2=N[C@@H](Cc3ccccc3)CO2)c1 do in these assays?
G9a inh: 87%

Results for CCCCCCC(=O)Nc1nc(C)c(-c2csc(Nc3ccc(Cl)cc3)n2)s1 ?
PI5P4Ka inh: -4; BAZ2B inh: inconclusive; PLK1 PBD block: -16%; JMJD2A Tudor inh: inconclusive; HP1b binding inh: inconclusive; G9a inh: inconclusive

How did COc1cc(CN2CCC(CO)(CCOc3ccccc3)CC2)cc(OC)c1OC do in these assays?
PI5P4Ka inh: 3; BAZ2B inh: 8%; PLK1 PBD block: 0%; JMJD2A Tudor inh: 0%; HP1b binding inh: 44%; G9a inh: 4%

What do the screens show for `CCOC(=O)c1ccc(N2NC(=O)/C(=C/c3ccc(OC(=O)c4ccco4)c(OC)c3)C2=O)cc1`?
BAZ2B inh: inconclusive; G9a inh: 32µM*

Results for CC(=O)c1ccc(C#CC(C)(C)O)s1 ?
PI5P4Ka inh: 3; BAZ2B inh: -4%; PLK1 PBD block: -3%; JMJD2A Tudor inh: -21%; HP1b binding inh: 36%; G9a inh: 13µM*

How did CCOC(=O)[C@]12CCCC=C1N(Cc1cccc3ccccc13)C(=O)[C@H](CC(=O)NCC1CCCCC1)C2 do in these assays?
PI5P4Ka inh: -2; PLK1 PBD block: 0%

How did COc1ccc(NC(=O)c2cc(C3CCCCN3C(=O)OCCF)on2)c(C)c1 (stereo not drawn) do in these assays?
PI5P4Ka inh: -3; PLK1 PBD block: -11%

How did COCCNC(=S)Nc1ccc2[nH]c(=O)[nH]c2c1 do in these assays?
PI5P4Ka inh: -2; BAZ2B inh: -22%; PLK1 PBD block: -16%; JMJD2A Tudor inh: -10%; HP1b binding inh: -2%; G9a inh: 18µM*

How did COc1cccc(C(=O)NNS(=O)(=O)c2ccccc2)c1 do in these assays?
PI5P4Ka inh: 1; PLK1 PBD block: 1%

Results for O=C(NCCSc1ccc(Br)cc1)c1ccccc1 ?
PI5P4Ka inh: 7; BAZ2B inh: -2%; PLK1 PBD block: 27µM*; JMJD2A Tudor inh: inconclusive; HP1b binding inh: 19%; G9a inh: 52%

Results for COc1ccccc1N1CCN(C(=O)c2ccc(-c3ccccc3)cc2)CC1 ?
PI5P4Ka inh: 5; BAZ2B inh: inconclusive; PLK1 PBD block: 8%; JMJD2A Tudor inh: -30%; HP1b binding inh: 4%; G9a inh: -30%[2.33 µM]
